# According to PubChem BioAssay (NCATS):
# Records with an inconclusive call do not appear. Unmarked numbers belong to inactive results. The source made the active and inactive calls. The call rests on the fitted dose curve; in most records, active means well fitted curve in the direction sought with a large enough effect; inconclusive means small, poorly fitted or top-dose-only effect, or another doubt; inactive means no such curve, though single readings can be large; an effect the other way counts as inactive or inconclusive.
# Assay: BET inhibitor-based combinations targeting novel dependencies in MECOM-rearranged (r) AML: OCI-AML3 cell line (AID 2202232); further: nearly all actives have a fitted effect of over 35% in size;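 on viability (% of control): plate controls were DMSO vehicle wells for no effect and wells without cells for full effect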
# Conditions: CellTiter-Glo luminescence, 48 h; Potency: OCI-AML3 viability; series mostly up to 46 µM; viability (% of control): at the top concentration
# How it was run: (§1)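 Cells were plated at 500 per well and exposed to an 11-point dose series of each drug for 48 hr. Viability was measured by CellTiter-Glo luminescence, normalized to DMSO and empty-well controls, and summarized as AUC and per-cell-line Z-AUC.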
# Potency means the concentration at half of the fitted maximal effect.
Structure (SMILES),viability (% of control),Potency
CCOC(=O)Nc1ccc(NCc2ccc(F)cc2)cc1N,98.8%,–
Cc1ccccc1-n1c(Cn2cnc3c(N)ncnc32)nc2cccc(C)c2c1=O,–,2950 nM (active)
O=C(N[C@@H](COc1ccc2[nH]c(=O)[nH]c2c1)c1ccccc1)c1cccn(Cc2ccc(F)c(F)c2)c1=O,–,10500 nM (active)
C/C=C(/C)C(=O)O[C@H]1C(C)=C2[C@H]([C@@H]1OC(=O)CCCCCCC)[C@@](C)(OC(C)=O)C[C@H](OC(=O)CCC)[C@@]1(O)[C@H]2OC(=O)[C@@]1(C)O,–,662 nM (active)
COc1ccc2c(c[n+](C)c3c4cc5c(cc4ccc23)OCO5)c1OC,–,5900 nM (active)
CN[C@@H]1C[C@H]2O[C@@](C)([C@@H]1OC)n1c3ccccc3c3c4c(c5c6ccccc6n2c5c31)C(=O)NC4,–,83.3 nM (active)
NC(=O)[C@@H](CC1CC1)[C@@H](CCC(F)(F)F)C(=O)N[C@H]1N=C(c2ccccc2)c2cccc(F)c2NC1=O,121%,–
O=C(NCC1CCOCC1)c1cnc(Nc2ccc(Cl)cc2Cl)nc1C(F)(F)F,89.5%,–
CC1(N2CCC(n3c([C@@H]4CCCNC4)nc4ccccc43)CC2)CCCCCCC1,–,16600 nM (active)
COc1cc(C)[nH]c(=O)c1CNC(=O)c1c(C)n([C@H](C)C2CCOCC2)c2ccccc12,103%,–

# Assay: BET inhibitor-based combinations targeting novel dependencies in MECOM-rearranged (r) AML: MV-4-11 cell line (AID 2202233); further: nearly all actives have a fitted effect of over 45% in size;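 on viability, % of control: plate controls were DMSO for no effect and blank wells for full effect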
# Conditions: MV-4-11 AML viability, CellTiter-Glo luminescence, 48 h; series mostly up to 46 µM; viability, % of control: at the top concentration
# How it was run: (§2)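 Activity is given as area under the curve and as Z-AUC, mean-centred within each cell line. It comes from 11-point dose curves normalized to DMSO and empty wells. CellTiter-Glo luminescence was read after 48 hr drug exposure of 500 cells/well.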
Structure (SMILES),"viability, % of control",Potency
CCOC(=O)Nc1ccc(NCc2ccc(F)cc2)cc1N,106%,–
Cc1ccccc1-n1c(Cn2cnc3c(N)ncnc32)nc2cccc(C)c2c1=O,–,1480 nM (active)
C/C=C(/C)C(=O)O[C@H]1C(C)=C2[C@H]([C@@H]1OC(=O)CCCCCCC)[C@@](C)(OC(C)=O)C[C@H](OC(=O)CCC)[C@@]1(O)[C@H]2OC(=O)[C@@]1(C)O,–,166 nM (active)
C[C@]12CC[C@@H]3c4ccc(OC(=O)N(CCCl)CCCl)cc4CC[C@H]3[C@@H]1CC[C@@H]2OP(=O)(O)O,105%,–
COc1ccc2c(c[n+](C)c3c4cc5c(cc4ccc23)OCO5)c1OC,–,5250 nM (active)
NC(=O)[C@@H](CC1CC1)[C@@H](CCC(F)(F)F)C(=O)N[C@H]1N=C(c2ccccc2)c2cccc(F)c2NC1=O,108%,–
O=C(O)CNC(=O)c1c(O)c2ccccc2n(Cc2ccccc2)c1=O,122%,–
O=C(Oc1ccc([N+](=O)[O-])cc1)N1CCC(C(O)(c2ccc3c(c2)OCO3)c2ccc3c(c2)OCO3)CC1,85.4%,–
Cc1cc(SCc2sc(-c3ccc(C(F)(F)F)c(F)c3)nc2C)ccc1OCC(=O)O,–,18600 nM (active)
COc1cc(C)[nH]c(=O)c1CNC(=O)c1c(C)n([C@H](C)C2CCOCC2)c2ccccc12,116%,–

# Assay: BET inhibitor-based combinations targeting novel dependencies in MECOM-rearranged (r) AML: HNT-34 cell line (AID 2202234); further: nearly all actives have a fitted effect of over 35% in size;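 on viability (% of control): plate controls were vehicle wells for no effect and cell-free wells for full effect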
# Conditions: HNT-34 AML viability, CellTiter-Glo luminescence, 48 h; series mostly up to 46 µM; viability (% of control): at the top concentration
# How it was run: as §2
Structure (SMILES),viability (% of control),Potency
Cc1ccccc1-n1c(Cn2cnc3c(N)ncnc32)nc2cccc(C)c2c1=O,97.5%,–
C/C=C(/C)C(=O)O[C@H]1C(C)=C2[C@H]([C@@H]1OC(=O)CCCCCCC)[C@@](C)(OC(C)=O)C[C@H](OC(=O)CCC)[C@@]1(O)[C@H]2OC(=O)[C@@]1(C)O,–,52.5 nM (active)
NC(=O)[C@@H](CC1CC1)[C@@H](CCC(F)(F)F)C(=O)N[C@H]1N=C(c2ccccc2)c2cccc(F)c2NC1=O,93.2%,–
O=C(O)CNC(=O)c1c(O)c2ccccc2n(Cc2ccccc2)c1=O,104%,–
CC1(N2CCC(n3c([C@@H]4CCCNC4)nc4ccccc43)CC2)CCCCCCC1,–,20900 nM (active)

# Assay: BET inhibitor-based combinations targeting novel dependencies in MECOM-rearranged (r) AML: UCSD-AML1 cell line (AID 2202235); further: nearly all actives have a fitted effect of over 40% in size;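 on viability (% of control): plate controls were DMSO vehicle wells for no effect and blank wells for full effect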
# Conditions: UCSD-AML1 AML cells viability, CellTiter-Glo, 48 h; series mostly up to 46 µM; viability (% of control): at the top concentration
# How it was run: as §2
Structure (SMILES),viability (% of control),Potency
CCOC(=O)Nc1ccc(NCc2ccc(F)cc2)cc1N,105%,–
Cc1ccccc1-n1c(Cn2cnc3c(N)ncnc32)nc2cccc(C)c2c1=O,116%,–
CCNC(=O)C[C@@H]1N=C(c2ccc(Cl)cc2)c2cc(OC)ccc2-n2c(C)nnc21,–,833 nM (active)
C/C=C(/C)C(=O)O[C@H]1C(C)=C2[C@H]([C@@H]1OC(=O)CCCCCCC)[C@@](C)(OC(C)=O)C[C@H](OC(=O)CCC)[C@@]1(O)[C@H]2OC(=O)[C@@]1(C)O,–,132 nM (active)
CN[C@@H]1C[C@H]2O[C@@](C)([C@@H]1OC)n1c3ccccc3c3c4c(c5c6ccccc6n2c5c31)C(=O)NC4,–,66.1 nM (active)
NC(=O)[C@@H](CC1CC1)[C@@H](CCC(F)(F)F)C(=O)N[C@H]1N=C(c2ccccc2)c2cccc(F)c2NC1=O,108%,–
O=C(Oc1ccc([N+](=O)[O-])cc1)N1CCC(C(O)(c2ccc3c(c2)OCO3)c2ccc3c(c2)OCO3)CC1,112%,–
Cc1cc(SCc2sc(-c3ccc(C(F)(F)F)c(F)c3)nc2C)ccc1OCC(=O)O,101%,–
COc1cc(C)[nH]c(=O)c1CNC(=O)c1c(C)n([C@H](C)C2CCOCC2)c2ccccc12,110%,–

# Assay: BET inhibitor-based combinations targeting novel dependencies in MECOM-rearranged (r) AML: AML-191 cell line (AID 2202236; further: nearly all actives have a fitted effect of over 35% in size;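 on viability (% of control): plate controls were vehicle wells for no effect and wells without cells for full effect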)
# Conditions: AML-191 viability, CellTiter-Glo luminescence, 48 h; series mostly up to 46 µM; viability (% of control): at the top concentration
# How it was run: as §1
Structure (SMILES),viability (% of control),Potency
CCOC(=O)Nc1ccc(NCc2ccc(F)cc2)cc1N,95.3%,–
Cc1ccccc1-n1c(Cn2cnc3c(N)ncnc32)nc2cccc(C)c2c1=O,89.1%,–
C[C@H](Nc1ncnc2nc[nH]c12)c1nc2ccc(F)cc2c(=O)n1-c1ccccc1,–,5250 nM (active)
O=C(O)CNC(=O)c1c(O)c2ccccc2n(Cc2ccccc2)c1=O,96%,–
CNC(=O)c1ccc(N2C(=S)N(c3ccc(C#N)c(C(F)(F)F)c3)C(=O)C23CCC3)cc1F,89.9%,–
CC1(N2CCC(n3c([C@@H]4CCCNC4)nc4ccccc43)CC2)CCCCCCC1,–,20900 nM (active)
